Records with an inconclusive call do not appear. Unmarked numbers belong to inactive results. Calls come from the whole dose curve; as a rule, active = well fitted inhibition curve with a large enough effect; inconclusive = small, poorly fitted or top-dose-only effect; inactive = flat fitted curve, though single readings scatter.
biological target: Lysine-specific demethylase 5B (Homo sapiens) (UniProt Q9UGL1); test: Optimization screen for KDM5B Histone Demethylases FDH coupled qHTS against the LOPAC library (AID 1347166); settings: KDM5B demethylation, FDH-coupled NADH fluorescence (FDH is formaldehyde dehydrogenase); at 57.5 µM (top of the series); note: 0% is about no effect
Sequence (Q9UGL1 whole entry, looked up): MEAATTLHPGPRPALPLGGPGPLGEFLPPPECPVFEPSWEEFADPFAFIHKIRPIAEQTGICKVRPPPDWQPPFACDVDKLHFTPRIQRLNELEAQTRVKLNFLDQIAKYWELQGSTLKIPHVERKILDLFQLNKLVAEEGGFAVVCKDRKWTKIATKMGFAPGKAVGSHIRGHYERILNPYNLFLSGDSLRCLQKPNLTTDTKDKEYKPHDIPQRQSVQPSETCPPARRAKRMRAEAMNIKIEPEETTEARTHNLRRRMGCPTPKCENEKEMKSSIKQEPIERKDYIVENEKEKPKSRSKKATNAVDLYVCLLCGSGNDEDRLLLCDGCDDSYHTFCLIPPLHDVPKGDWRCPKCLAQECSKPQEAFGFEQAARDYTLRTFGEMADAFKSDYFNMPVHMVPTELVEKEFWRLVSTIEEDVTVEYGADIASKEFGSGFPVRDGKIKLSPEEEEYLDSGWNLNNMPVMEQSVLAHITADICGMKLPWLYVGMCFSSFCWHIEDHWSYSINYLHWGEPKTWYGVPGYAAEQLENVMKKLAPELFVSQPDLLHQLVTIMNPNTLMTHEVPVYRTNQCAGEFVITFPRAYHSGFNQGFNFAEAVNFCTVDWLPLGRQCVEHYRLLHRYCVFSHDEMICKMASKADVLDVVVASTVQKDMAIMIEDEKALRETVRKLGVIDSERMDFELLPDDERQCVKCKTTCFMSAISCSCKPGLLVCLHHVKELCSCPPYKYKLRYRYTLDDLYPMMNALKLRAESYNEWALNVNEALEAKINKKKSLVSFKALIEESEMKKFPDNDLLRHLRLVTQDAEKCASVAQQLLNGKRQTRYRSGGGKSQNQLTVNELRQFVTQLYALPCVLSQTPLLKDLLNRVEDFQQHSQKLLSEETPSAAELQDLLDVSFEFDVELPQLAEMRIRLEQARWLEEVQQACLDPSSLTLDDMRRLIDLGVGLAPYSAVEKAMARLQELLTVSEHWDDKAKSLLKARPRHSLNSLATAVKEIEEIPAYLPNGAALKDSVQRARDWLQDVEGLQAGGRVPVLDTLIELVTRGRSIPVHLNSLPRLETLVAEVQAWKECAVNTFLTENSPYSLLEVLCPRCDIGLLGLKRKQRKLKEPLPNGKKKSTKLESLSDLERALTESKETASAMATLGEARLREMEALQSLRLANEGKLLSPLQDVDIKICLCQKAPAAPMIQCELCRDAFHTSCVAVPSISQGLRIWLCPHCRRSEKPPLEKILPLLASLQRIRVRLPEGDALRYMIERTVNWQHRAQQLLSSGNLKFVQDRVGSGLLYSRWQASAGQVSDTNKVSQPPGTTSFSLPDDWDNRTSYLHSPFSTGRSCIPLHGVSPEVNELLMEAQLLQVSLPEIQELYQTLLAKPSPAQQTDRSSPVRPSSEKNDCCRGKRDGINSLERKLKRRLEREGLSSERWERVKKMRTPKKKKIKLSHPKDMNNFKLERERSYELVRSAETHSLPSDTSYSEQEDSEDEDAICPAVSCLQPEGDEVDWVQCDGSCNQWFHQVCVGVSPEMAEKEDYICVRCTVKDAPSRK
Outline: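 KDM5BDeltaAP (200nM final) in 50mM HEPES pH 7.5, 0.01% Tween-20 was preincubated with compound for 10 min at room temperature. A substrate mix of 12.5uM H3K4Me3, 25uM a-ketoglutarate, ascorbate, Fe2+, NAD+ and formaldehyde dehydrogenase was then added. NADH fluorescence (340/450 nm) was read initially and after 30 min.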

Compared with `NC(N)=N[C@@H](CCC(=O)O)C(=O)O`, `C#CC(N)CCC(=O)O` (stereo not given) is higher in activity, negative = inhibition: -1.71% for the first, -0.625% for the second.

Going from `Cc1cc(Cn2cnc3c2C[C@@H](C(=O)O)N(C(=O)C(c2ccccc2)c2ccccc2)C3)ccc1N` to `NC(=O)CNCCC(c1ccccc1)c1ccccc1`, the activity, negative = inhibition rises from 0.747% to 2.72%.

Compared with `CN1CCCC1CCOC(C)(c1ccccc1)c1ccc(Cl)cc1` (stereo not given), `COc1ccc2c(c1)c(CC(=O)O)c(C)n2C(=O)c1ccccc1` is higher in activity, negative = inhibition: -0.721% for the first, 5.12% for the second.

Going from `N=C(N)c1ccc(OCCCCCOc2ccc(C(=N)N)cc2)cc1` (tested in a mixture with another compound) to `COc1ccc(-c2ccc(N)[n+](CCCC(=O)O)n2)cc1`, the activity, negative = inhibition rises from -13.6% to -3.69%.

Compared with `CC(=O)O[C@H]1CC2(C)[C@@H](C[C@@H](O)[C@H]3[C@@]4(C)CC[C@@H](O)[C@@H](C)[C@@H]4CC[C@@]32C)C1=C(CCC=C(C)C)C(=O)O` (stereo not given in full), `C[C@H]1CC2C3CCC4=CC(=O)C=C[C@]4(C)[C@@]3(Cl)[C@@H](O)C[C@]2(C)[C@@]1(O)C(=O)CO` (stereo not given in full) is higher in activity, negative = inhibition: -4.8% for the first, -1.11% for the second.

Going from `CSC(N)=NCCC[C@H](N)C(=O)O` to `CC(N)=NCCCC[C@@H](N)C(=O)O`, the activity, negative = inhibition falls from -3.11% to -21.9%.

Going from `N[C@@H](CCC(=O)N[C@H](CSN=O)C(=O)NCC(=O)O)C(=O)O` to `CCCCC[C@H](CC(=O)NO)C(=O)N[C@H](C(=O)N1CCC[C@H]1CO)C(C)C`, the activity, negative = inhibition rises from -9.68% to 9.91%.

First: NCC(O)C1CCCCCCC1 (stereo not given)
Second: NCCC1CCCC(CCN)N1 (stereo not given)
The activity, negative = inhibition of the first is higher: -4.79% for the first, -5.63% for the second.

Going from `N#CC(=C(\N)Sc1ccccc1N)/C(C#N)=C(/N)Sc1ccccc1N` to `N[C@H](C(=O)O)[C@H](Cc1ccccc1)C(=O)O`, the activity, negative = inhibition falls from -5.86% to -9.48%.

Compared with `CC(=O)C(C)=O`, `NC1(C(=O)O)CC1` is higher in activity, negative = inhibition: -10.5% for the first, -7.89% for the second.

Compared with `C=CCNc1ncnc2ccc(Br)cc12`, `CN(C)CCC(c1ccc(Br)cc1)c1ccccn1` (stereo not given) is lower in activity, negative = inhibition: -0.201% for the first, -1.47% for the second.

Going from `CC[n+]1c(/C=C/C=C2/N(C)c3ccccc3C2(C)C)sc2ccccc21` to `NC(=O)c1cc[n+](CC2=C(C(=O)O)N3C(=O)[C@@H](NC(=O)[C@@H](c4ccccc4)S(=O)(=O)[O-])[C@H]3SC2)cc1`, the activity, negative = inhibition rises from -25% to -15.3%.

First: NC(=O)c1ccccc1
Second: N=C(N)c1ccccc1
The activity, negative = inhibition of the first is higher: 0.361% for the first, -3.44% for the second.

Going from `CCC1(O)CC2CN(CCc3c([nH]c4ccccc34)[C@@](C(=O)OC)(c3cc4c(cc3OC)N(C=O)C3[C@]45CCN4CC=C[C@@](CC)([C@@H](OC(C)=O)[C@]3(O)C(=O)OC)[C@H]45)C2)C1` (stereo not given in full) to `c1ccc2c(c1)CC(N1CCN(c3cccc4c3OCCO4)CC1)C2`, the activity, negative = inhibition rises from -9.11% to -5.51%.

Going from `CNc1ncnc2c1ncn2[C@H]1C[C@H](OP(=O)(O)O)[C@@H](COP(=O)(O)O)O1` to `Nc1ncnc2c1nc(Br)n2C1OC2COP(=O)(O)O[C@@H]2C1O` (stereo not given in full), the activity, negative = inhibition rises from -15.5% to -2.56%.

Going from `O=C(O)C1CCNCC1` to `O=C(O)CCC(=O)N1CCCC1C(=O)O` (stereo not given), the activity, negative = inhibition rises from -5.33% to -3.62%.

Compared with `N[C@@H](Cc1ccc(F)cc1)C(=O)O`, `N=S(=O)(O)Cc1noc2ccccc12` is higher in activity, negative = inhibition: -14.8% for the first, 3.62% for the second.

Going from `C=C1C[C@@]23CC[C@H]4[C@@](C)(CCC[C@@]4(C)C(=O)O)[C@@H]2CC[C@]1(O)C3` to `O=C(O)CCC/C=C\C[C@@H]1[C@@H](/C=C/[C@H](O)C2Cc3ccccc3C2)[C@@H](F)C[C@@H]1O`, the activity, negative = inhibition falls from -2.05% to -5.83%.

Compared with `CC1C(=O)N(C)C(=O)c2nc[nH]c21` (stereo not given), `CCN1C(=O)C=CC1=O` is higher in activity, negative = inhibition: -5.54% for the first, -3.85% for the second.

First: CN(C)CCCc1cc(C(=O)Nc2ccc(-c3ccncc3)cc2)ccc1O
Second: CCN(c1nc(N)c(C(=O)N=C(N)N)nc1Cl)C(C)C
The activity, negative = inhibition of the first is lower: -5.29% for the first, -3.16% for the second.

Reference: PubChem BioAssay (NCATS)
